ClpP mod = qHTS Assay for Activators of ClpP; purified B. subtilis ClpP, FRET peptide cleavage, 20 min; actives 1.9% (n = 340,000); AID 651965, 2013; Potency, µM (highest dose often 57.5 µM), without a hit: at the highest dose activity change, negative = active; active = well fitted falling curve with a large enough effect; inconclusive = small, poorly fitted or top-dose-only effect; inactive = no such curve, though single readings can be large or run the other way; note: potency is the fitted concentration of half-maximal effect; the source files actives as falling curves though it sought activators and does not explain the sign; nearly all actives have a fitted effect of over 65% in size
Target sequence (P80244 whole entry, looked up): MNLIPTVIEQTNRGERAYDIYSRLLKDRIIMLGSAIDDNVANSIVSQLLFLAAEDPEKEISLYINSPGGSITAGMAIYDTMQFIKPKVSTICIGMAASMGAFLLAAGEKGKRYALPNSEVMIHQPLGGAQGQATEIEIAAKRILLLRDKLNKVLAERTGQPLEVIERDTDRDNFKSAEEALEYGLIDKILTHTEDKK
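Buffer: 100 mM Tris/HCl pH8, 100 mM KCl, 0.05% low protease BSA, 2.5% glycerol, 0.01% Tween-20. ClpP 10 microg/mL final; 20 min RT; delta FRET normalized to ADEP and DMSO controls.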
KCNH2 3.1 block = qHTS for Inhibitors of KCHN2 3.1: Mutant qHTS. U2OS KCNH2 3.1, thallium flux FluxOr; stronger effect = lower value. actives 0.95% (n = 340,000). Potassium voltage-gated channel subfamily H member 2, brain isoform KCNH2 3.1 (human). activity change, % (tested at about 1.8 µM);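 active = maximum activity change below -70%; inconclusive = maximum activity change from -70% to -50%; inactive = maximum activity change above -50%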;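 note: thallium influx rate constant from kinetic fluorescence after stimulation buffer; % is set by controls: 0 for no effect and ±100 for the full control effect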
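Virally transduced U2OS (3.1 isoform, 4 h infection in dark at RT) → overnight 37 C → FluxOr + Red40 in HBSS/HEPES, 45 min → stimulation buffer, 2 min kinetic read → rate constant vs DMSO controls.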
TRPV1 PAM = HTS Assay for Compounds that Act as Potentiators of the Vanilloid Receptor 1; Transient receptor potential cation channel subfamily V member 1 (Homo sapiens), Q8NER1; TRPV1-expressing cells, Fluo-8 calcium influx, capsaicin EC20 potentiation; potentiation, % at 8.33 µM; actives 0.02% (n = 320,000); in the data active = potentiation above about 80%; inconclusive = between about 30% and that limit; note: 0% is about no effect
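Cells expressing TRPV1 were dye-loaded with Fluo-8 and read kinetically: 10 s baseline, 3 min after compound (agonist portion), then 2 min after EC20 capsaicin (allosteric enhancer portion). Calcium-bound dye fluorescence at 480/520 nm.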
KCNH2 WT inh = qHTS for Inhibitors of KCHN2 3.1: Wildtype qHTS | Voltage-gated inwardly rectifying potassium channel KCNH2 (Homo sapiens), Q12809 | U2OS, BacMam KCNH2, thallium flux FluxOr; stronger effect = lower value | activity change, % at 1.84 µM | actives 0.37% (n = 340,000) | AID 720551, 2013;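 active = maximum activity change below -70%; inconclusive = maximum activity change between -70% and -50%; inactive = maximum activity change above -50%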; note: % is set by controls: 0 for no effect and ±100 for the full control effect
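U2OS cells were transduced with wild-type KCNH2 virus (2.03 x 10^8 / mL) for 4 h at room temperature, then cultured overnight at 37 C. Thallium flux was read with FluxOr dye. Rate constants were normalized to DMSO controls.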
TRPV1 agonist = HTS Assay for Compounds that Act as Agonists of the Vanilloid Receptor 1; Transient receptor potential cation channel subfamily V member 1 (Homo sapiens), Q8NER1; activation, % at 8.33 µM; AID 540275, 2011; TRPV1-expressing cells, Fluo-8 calcium influx, agonist mode; actives 0.19% (n = 320,000); in the data active = activation above about 80%; inconclusive = between about 30% and that limit; note: 0% is about no effect
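Cells expressing TRPV1 were dye-loaded with Fluo-8 and read kinetically: 10 s baseline, 3 min after compound (agonist portion), then 2 min after EC20 capsaicin (allosteric enhancer portion). Calcium-bound dye fluorescence at 480/520 nm.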
p53 reactivator = qHTS assay for re-activators of p53 using a Luc reporter. H1299 p53-A138V BP100-luciferase reporter, luminescence, 24 h. Potency, µM (series often up to 92.2 µM), for inactives: top-dose activity change, positive = activation, hits mostly activators. actives 0.063% (n = 320,000); active = well fitted activation curve with a large enough effect; inconclusive = small, poorly fitted or top-dose-only effect; inactive = no such curve, though single readings can be large or run the other way; note: potency is the fitted concentration of half-maximal effect; % of control where 0% means no effect; nearly all actives have a fitted effect of over 45% in size
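p53-null H1299 cells stably carrying temperature-sensitive p53-A138V and a BP100-luciferase reporter were pinned with compounds (4-point, 1:5 series) and held 24 hrs at 37 deg C. Luminescence was read 10 min after detection reagent.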
Starred values were filed as active, the others as inactive. An excerpt weighted towards active compounds, which were near 2.6% of everything screened.

Screening O=C(c1ccccc1NS(=O)(=O)c1ccc(Br)s1)N1CCCC1 returned ClpP mod 16µM*, KCNH2 3.1 block 1, TRPV1 PAM -35, KCNH2 WT inh -12, TRPV1 agonist 2 and p53 reactivator -2%.
Screening CC(=O)Nc1ccc(Sc2ncccc2C(=O)Nc2cc(Cl)cc(Cl)c2)cn1 returned ClpP mod 1%, KCNH2 3.1 block -7, TRPV1 PAM 8, KCNH2 WT inh -11, TRPV1 agonist -1 and p53 reactivator -10%.
For CN(C)c1cccc(NC(=O)c2cccc3c(-c4ccc(F)c(F)c4)coc23)c1 the results were ClpP mod 22µM*.
Screening O=C(NNS(=O)(=O)c1ccc(Cl)cc1)c1cccs1 returned ClpP mod -2%, KCNH2 3.1 block -8, TRPV1 PAM 8, KCNH2 WT inh -4, TRPV1 agonist 1 and p53 reactivator 0%.
`CCOc1ccc(-c2cc(NC(=O)Nc3ccccc3Cl)c(C(=O)OC)s2)cc1` gave ClpP mod 14µM*.
C[C@@H](NC(=O)[C@@H]1CCCN1C(=O)[C@@H]1CCCN1C(=O)c1cccc(Cl)c1)c1ccccc1 was read as ClpP mod 0%.
Screening O=[N+]([O-])c1ccccc1/C=C/c1ccnc2ccccc12 returned ClpP mod -6%.
Nc1sc(Cc2ccccc2)cc1C(=O)c1c(-c2ccccc2)[nH]c2ccccc12 was read as ClpP mod -8%.
CCn1c2ccccc2c2cc(/C=N/NC(=O)c3ccccc3)ccc21 was read as ClpP mod 22µM*, KCNH2 3.1 block -1, TRPV1 PAM 9, KCNH2 WT inh 2, TRPV1 agonist -1 and p53 reactivator 0%.
CN1CCc2cc3c(c4c2[C@H]1[C@H](O)c1ccccc1-4)OCO3 was read as ClpP mod -14%, KCNH2 3.1 block 1, TRPV1 PAM 18, KCNH2 WT inh -6, TRPV1 agonist -5 and p53 reactivator -7%.
CCCCCC(=O)N1CC2(CC(c3cccc(NC(=O)COc4ccc(Cl)cc4)c3)=NO2)C[C@@H]1C(N)=O (stereo partly drawn) was read as ClpP mod -1%, KCNH2 3.1 block -74*, TRPV1 PAM 22, KCNH2 WT inh -91*, TRPV1 agonist 0 and p53 reactivator 7%.
O=C1CCCCCC1C1(O)C(=O)Nc2ccccc21 (stereo not drawn) was read as ClpP mod 11µM*, KCNH2 3.1 block -2, TRPV1 PAM 0, KCNH2 WT inh 5, TRPV1 agonist 1 and p53 reactivator -4%.
For CN(C)/C=C1\C=Cc2ccccc21 the results were ClpP mod -5%.
Screening COc1cc(NC(=O)CN2CCN(S(=O)(=O)c3ccc(C(C)C)cc3)CC2)cc(OC)c1 returned ClpP mod -2%, KCNH2 3.1 block -6, TRPV1 PAM 1, KCNH2 WT inh -9, TRPV1 agonist 0 and p53 reactivator 3%.
COc1ccc(CC(=O)OCC(=O)c2ccc[nH]2)cc1 was read as ClpP mod 1%, KCNH2 3.1 block 13, TRPV1 PAM 2, KCNH2 WT inh -284*, TRPV1 agonist 0 and p53 reactivator 13%.
For O=C(NCCN1CCOCC1)c1ccc(NC(=O)c2ccc(Br)o2)cc1 the results were ClpP mod -1%.
Screening O=[N+]([O-])c1ccc(N2CCN(S(=O)(=O)c3ccccc3)CC2)cc1 returned KCNH2 3.1 block -84*, TRPV1 PAM -3, KCNH2 WT inh -80*, TRPV1 agonist -4 and p53 reactivator -2%.
Screening Cc1ccc2[nH]c3c(N4CCN(Cc5ccccc5)CC4)ncnc3c2c1 returned ClpP mod inconclusive, KCNH2 3.1 block -9, TRPV1 PAM -16, KCNH2 WT inh -6, TRPV1 agonist inconclusive and p53 reactivator -11%.
For O=C(CCC1N=C2c3ccccc3N=C(SCc3cccc(F)c3)N2C1=O)NC1CCCCC1 (stereo not drawn) the results were ClpP mod -23%.
Screening OCCOCCNc1ncnc2nc[nH]c12 returned ClpP mod 1%, KCNH2 3.1 block -207*, TRPV1 PAM -7, KCNH2 WT inh -4, TRPV1 agonist -1 and p53 reactivator 12%.
`O=C(Cc1ccc(Cl)cc1)NO` gave ClpP mod -1%.
O=C(c1ccc(Cl)c(S(=O)(=O)N2CCOCC2)c1)N(Cc1nnc(-c2ccccc2Cl)o1)C1CC1 was read as ClpP mod 22µM*, KCNH2 3.1 block -11, TRPV1 PAM -4, KCNH2 WT inh 16, TRPV1 agonist 2 and p53 reactivator 5%.
For CS(=O)(=O)NCCSCc1ccccc1 the results were ClpP mod -2%, KCNH2 3.1 block -13, TRPV1 PAM -8, KCNH2 WT inh -3, TRPV1 agonist -2 and p53 reactivator 8%.
`COc1ccc(NC(=O)CN2CCN(CC(=O)Nc3ccc4c(c3)OCO4)CC2)cc1` gave ClpP mod 1%, TRPV1 PAM 3, KCNH2 WT inh -79*, TRPV1 agonist 1 and p53 reactivator -1%.
CC1(Oc2ccc(-n3ccnc3)cc2)CCN(Cc2cccn2-c2nccs2)C1 (stereo not drawn) was read as ClpP mod 0%.
For Cc1ccc(C(=O)Nc2ccc(-c3nc4ccccc4s3)c(O)c2)c(C)c1 the results were ClpP mod 1%.
Screening COc1ccc(C(c2nnnn2C2CCCCC2)N2CCN(C)CC2)c(OC)c1 (stereo not drawn) returned ClpP mod 0%, KCNH2 3.1 block 3, TRPV1 PAM -15, KCNH2 WT inh 13, TRPV1 agonist inconclusive and p53 reactivator 0%.
`N#Cc1nc(-c2ccc(OCc3ccc(Cl)cc3)cc2)oc1NCc1cccnc1` gave ClpP mod 28µM*, KCNH2 3.1 block -5, TRPV1 PAM 17, KCNH2 WT inh -10, TRPV1 agonist -4 and p53 reactivator 22%.
